# Results: PMC13541613, “GHT-SELEX demonstrates unexpectedly high intrinsic sequence specificity and complex DNA binding of many human transcription factors”
# How the values were obtained:
# ZNF721 full-length = ZNF721 full-length (Homo sapiens, UniProt Q8TF20-2 1-923); test: HT-SELEX; 20 mM HEPES pH 7, 140 mM KCl, 5 mM NaCl, 1 mM K2HPO4, 2 mM MgSO4, 100 uM EGTA, ZnSO4, 0.1% Tween20; room temperature, 1 h; high values mean tight binding; details: protein: ivt; tags: eGFP (N-terminal); dsDNA, one strand shown
# Chain of ZNF721 full-length (Q8TF20 other isoform, or with tags, fused parts or gaps): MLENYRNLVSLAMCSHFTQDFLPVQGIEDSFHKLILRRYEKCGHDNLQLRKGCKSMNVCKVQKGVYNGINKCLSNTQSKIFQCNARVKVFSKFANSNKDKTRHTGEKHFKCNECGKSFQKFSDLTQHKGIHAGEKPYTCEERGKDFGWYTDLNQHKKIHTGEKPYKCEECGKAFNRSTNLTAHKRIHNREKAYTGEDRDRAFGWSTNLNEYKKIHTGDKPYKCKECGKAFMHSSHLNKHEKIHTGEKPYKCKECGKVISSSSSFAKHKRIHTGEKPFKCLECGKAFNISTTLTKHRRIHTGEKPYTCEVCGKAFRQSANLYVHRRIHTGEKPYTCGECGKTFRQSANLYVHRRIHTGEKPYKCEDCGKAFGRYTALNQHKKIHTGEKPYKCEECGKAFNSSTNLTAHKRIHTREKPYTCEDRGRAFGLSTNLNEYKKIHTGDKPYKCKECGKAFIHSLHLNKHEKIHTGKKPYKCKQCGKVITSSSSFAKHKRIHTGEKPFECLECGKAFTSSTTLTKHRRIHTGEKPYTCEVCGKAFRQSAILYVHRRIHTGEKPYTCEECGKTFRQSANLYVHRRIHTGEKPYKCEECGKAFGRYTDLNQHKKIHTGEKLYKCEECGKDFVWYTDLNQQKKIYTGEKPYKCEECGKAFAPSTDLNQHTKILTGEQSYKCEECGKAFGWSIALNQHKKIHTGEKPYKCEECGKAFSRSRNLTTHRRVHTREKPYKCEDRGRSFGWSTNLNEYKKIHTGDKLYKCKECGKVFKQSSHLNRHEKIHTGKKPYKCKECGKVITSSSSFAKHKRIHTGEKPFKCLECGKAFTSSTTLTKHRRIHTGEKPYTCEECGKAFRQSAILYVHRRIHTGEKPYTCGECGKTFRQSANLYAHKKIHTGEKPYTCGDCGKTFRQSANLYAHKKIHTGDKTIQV
# Procedure, shortened: (§1)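 The binding signal is a relative k-mer count in selected reads, and higher values mean tighter binding. To obtain these reads, bead-bound tagged transcription factor (full-length or DNA-binding-domain fragment, produced in HEK293 lysate or cell-free extract) was mixed with a randomized 40-base DNA library for 1 h at room temperature in low-stringency HEPES/KCl buffer with Tween20. Bound DNA was recovered by washing and heat elution, PCR-amplified through successive cycles and sequenced on Illumina (~3 million 60 bp reads per sample).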
# ZNF721 DBD2 = ZNF721 DBD2 (Homo sapiens, UniProt Q8TF20-2 395-923); test: as above; details: protein: ivt; tags: eGFP (N-terminal); dsDNA, one strand shown
# Chain of ZNF721 DBD2 (Q8TF20 383-911): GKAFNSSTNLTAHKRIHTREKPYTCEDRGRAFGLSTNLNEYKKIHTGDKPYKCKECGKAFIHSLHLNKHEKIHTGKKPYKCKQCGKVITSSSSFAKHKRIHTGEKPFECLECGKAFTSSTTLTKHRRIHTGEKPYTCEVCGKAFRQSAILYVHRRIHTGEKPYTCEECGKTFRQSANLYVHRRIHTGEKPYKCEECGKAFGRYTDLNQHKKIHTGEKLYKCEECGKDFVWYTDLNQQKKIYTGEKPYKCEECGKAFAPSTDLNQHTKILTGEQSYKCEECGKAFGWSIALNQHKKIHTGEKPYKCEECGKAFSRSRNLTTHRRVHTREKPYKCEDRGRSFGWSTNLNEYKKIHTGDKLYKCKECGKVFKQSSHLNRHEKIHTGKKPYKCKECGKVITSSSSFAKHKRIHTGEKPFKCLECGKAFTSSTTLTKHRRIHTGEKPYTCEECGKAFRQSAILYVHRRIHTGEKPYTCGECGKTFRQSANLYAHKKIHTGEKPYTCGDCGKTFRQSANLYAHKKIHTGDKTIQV
# Procedure, shortened: as §1
Sequence,binding signal (ZNF721 full-length),binding signal (ZNF721 DBD2)
AAGCAGTGTC,0.13 relative 10-mer count,0.151 relative 10-mer count
ACAGAGTACC,0.123 relative 10-mer count,0.152 relative 10-mer count
AAAAGCAGTG,0.383 relative 10-mer count,0.397 relative 10-mer count
CAGCATCTCC,0.126 relative 10-mer count,0.214 relative 10-mer count
AGCAGTGTTG,0.13 relative 10-mer count,0.223 relative 10-mer count
CAGAAAACAG,0.147 relative 10-mer count,0.264 relative 10-mer count
ACACTGCTTG,0.107 relative 10-mer count,0.138 relative 10-mer count
AAAAGCAGCG,0.276 relative 10-mer count,0.326 relative 10-mer count
ACAAAACAGT,0.115 relative 10-mer count,0.123 relative 10-mer count
AAAAAACAGG,0.278 relative 10-mer count,0.289 relative 10-mer count
AAACAGGGGT,0.106 relative 10-mer count,0.153 relative 10-mer count
AAACAGTGTT,0.338 relative 10-mer count,0.546 relative 10-mer count
GAGACACTGC,0.113 relative 10-mer count,0.128 relative 10-mer count
AAAACAGAGT,0.236 relative 10-mer count,0.279 relative 10-mer count
AAAAAAACAG,0.967 relative 10-mer count,0.753 relative 10-mer count
CGCTGTTTTC,0.221 relative 10-mer count,0.356 relative 10-mer count
AAACAGGGTT,0.271 relative 10-mer count,0.368 relative 10-mer count
AAACAGCATC,0.208 relative 10-mer count,0.21 relative 10-mer count
AACAGCATAC,0.51 relative 10-mer count,0.709 relative 10-mer count
AAAAGCAGGG,0.207 relative 10-mer count,0.218 relative 10-mer count
GAAAAACAGC,0.265 relative 10-mer count,0.324 relative 10-mer count
AAAACAGCGT,0.759 relative 10-mer count,0.975 relative 10-mer count
CAGCATGACC,0.229 relative 10-mer count,0.437 relative 10-mer count
AAAAACAGCG,0.589 relative 10-mer count,0.668 relative 10-mer count
CGAAAACAGC,0.167 relative 10-mer count,0.261 relative 10-mer count
AAAACAGCAT,0.921 relative 10-mer count,1 relative 10-mer count
